For 40 compounds, Potency and viability, % of control results are on record in PubChem BioAssay (NCATS).

Where “and” joins values, the source holds several entries; their conditions need not be identical. Identical values can stand only once. Inconclusive results are not listed. Entries that show only a call come without a potency. Values without a mark were called inactive. Calls of active or inactive are those of the source. The call rests on the fitted dose curve; in most records, active means well fitted cell-killing curve with a large enough effect; inconclusive means small, poorly fitted or top-dose-only effect, or effect the other way; inactive means no such curve, though single readings can be large or run the other way.
Potency means the concentration at half of the fitted maximal effect.

The assay is described as follows: Viability qHTS for spleen associated tyrosine kinase inhibitor (SYKi) drug resistant MV4-11 cells (AID 1963824). Further: nearly all actives have a fitted effect of over 35% in size. To be noted: SYKi-resistant MV4-11 viability, CellTiter-Glo, 72 h; series mostly up to 45 µM. From the text: Department of Medicine, Hematology/Oncology
University Hospital Frankfurt, Germany.
Trials have shown promising clinical activity of the selective SYK inhibitor entospletinib in patients with high expressing HOXA9/MEIS1 acute leukemias. As the development of resistance mechanisms is a common problem in the use of targeted drugs, we performed a chemical library screen to identify drug sensitivities in SYK inhibitor resistant AML cells. […] Glucocorticoids are potent immunosuppressants which work in part by inhibiting the transcription of cytokine genes.
Described herein is a viability screen to look for activity in the SYK inhibitor drug resistant cell line against four NCATS compound libraries (MIPE 5.0, NPC, NPACT, and Kinase) totaling 11372 compounds. Active hits were reacquired for confirmation and further secondary assay testing.
SEQUENCE No. (e.g., 1, 2, 3, etc.); […] (e.g., Cells, Incubation, Reagent, etc.); VALUE; DESCRIPTION.
1; Media; 2uL; white, solid-bottom Corning assay plate.
2; Compounds; 23nL; Echo acoustic dispenser.
3; Cell; 5uL; 500 cells per well.
4: Incubation; 72hr; 37 C, 5% CO2, 95% humidity.
5; Reagent; 3uL; CellTiter-Glo reagent (Promega).
6; Incubation; 10min; room temperature.
7; Detection; Luminescence; ViewLux plate reader (PerkinElmer).
NOTES (numbers refer to Sequence numbers above
1. Quantitative high-throughput screening (qHTS) of small molecule compounds was conducted on drug resistant SYKi MV4-11 cell line.
2. Twenty-three nanoliter of small molecule compounds were added to each assay plates using the Echo acoustic dispenser (Beckman Coulter).
3. Cells were seeded into the assay plates at a final density of 500 cells in 5uL of media per well using the Multidrop Combi dispenser.
4. Plates were covered with stainless steel gasketed lids and incubated for 72 hours at standard cell culture conditions.
5. Viability was assessed by adding 3uL of CellTiter-Glo detection reagent (Promega).
6. Plates were covered with gasket lids and incubated for 10 minutes at room temperature.
7. Luminescence was measured on a ViewLux plate reader (PerkinElmer).
With `C[C@@H](O)[C@H](N)C(=O)O`, the Potency result is “inactive”.

For `Cc1nnc(C(=O)NC(C)(C)c2nc(C(=O)NCc3ccc(F)cc3)c(O)c(=O)n2C)o1`, the Potency entry was “inactive”.

In the case of `CC1C2=CC(=O)OC2(O)CC2C1CCC1C(C)(C)CCC(O)C21C` (stereo not given), the Potency was 4.53 µM (active).

Consider `CN[C@H](C(=O)N[C@H](C(=O)N(C)[C@H](/C=C(\C)C(=O)O)C(C)C)C(C)(C)C)C(C)(C)c1ccccc1`, for which the Potency result is “inactive”.

In the case of `C=CC(C)(C)c1[nH]c2cc3c(cc2c1CC1NC(=O)C2CCCN2C1=O)C=CC(C)(C)O3` (stereo not given), the Potency entry was “inactive”.

As for `C#CCOc1ccc2c(c1)c(-c1ccc(C(C)C)cc1)nc(=O)n2C(C)C`, the Potency is 9.2 µM (active).

In the case of `O=C(O[C@H]1[C@@H]2C[C@@H]3OC[C@](O)([C@@H]1Cl)[C@H]2C(O[C@@H]1O[C@H](CO)[C@@H](O)[C@H](O)[C@H]1O)O3)c1ccc(O)c(O)c1` (stereo not given in full), the Potency entry was “inactive”.

On to `N/C(=N\N=C\c1ccc(Cl)cc1)N/N=C/c1ccc(Cl)cc1`, for which the Potency entry was “inactive”.

Regarding `C=C(CO)C(=O)O[C@H]1C[C@@]23O[C@@H]2CC/C(=C/[C@H]2OC(=O)C(=C)[C@H]12)CO[C@H]3O`, the Potency is 11.4 µM (active).

Turning to `c1ccc(N2CCN(CCc3nn[nH]n3)CC2)cc1`, the Potency result is “inactive”.

Regarding `Cn1c(=O)cc(N2CCCC(N)C2)n(Cc2ccccc2C#N)c1=O` (stereo not given), the Potency entry was “inactive”.

As to `C=C1C(=O)O[C@@H]2[C@H]3C(C)=CC(=O)C3=C(C)[C@@H](OC(=O)/C(C)=C\C)[C@H](O)[C@@H]12`, the Potency was 1.43 µM (active).

On to `C[C@@H](NCCCc1cccc(C(F)(F)F)c1)c1cccc2ccccc12`, for which the Potency was 13.3 µM (active) and 7.42 µM (active).

Consider `CC(C)(C)c1ccc(NC(=O)N2CCN(c3ncccc3Cl)CC2)cc1`, for which the Potency is 4.11 µM (active).

Regarding `C=C1C(O)CC2C(C(=O)O)=COC(O[C@@H]3O[C@H](COC(=O)c4ccc(O)cc4)[C@@H](O)[C@H](O)[C@H]3O)C12` (stereo not given in full), the Potency entry was “inactive”.

Take `C=C1C(OC2OC(CO)C(O)C(O)C2O)CC2C(C)(C)C(O)CCC2(C)C1CC/C(C)=C\COC(=O)CC(=O)O` (stereo not given): the Potency is 5.44 µM (active).

For the compound `C=C[C@H]1[C@H](O[C@@H]2O[C@H](CO)[C@@H](O)[C@H](OC(=O)/C=C/c3ccc(O)c(OC)c3)[C@H]2O)OC=C2C(=O)OCC[C@]21O`, the Potency entry was “inactive”.

Turning to `Cc1cc(O)cc2c1O[C@](C)(CCC[C@H](C)CCC[C@H](C)CCCC(C)C)CC2`, the Potency entry is “inactive”.

As for `COC1=CC(=O)C[C@@H](C)[C@@]12Oc1c(Cl)c(OC)cc(OC)c1C2=O`, the Potency entry is “inactive”.

For the compound `COc1cc2c(cc1OC)C(C(C(=O)N(CCc1ccc(OC)c(OC)c1OC)CCc1ccc(OC)c(OC)c1OC)c1ccccc1)=NCC2` (stereo not given), the Potency was 21.1 µM (active).

Consider `COC(=O)CC[C@H](NC(=O)[C@H](CC(C)C)NC(=O)OCc1ccccc1)C(=O)N[C@@H](Cc1cnc[nH]1)C(=O)N[C@@H](CC(=O)OC)C(=O)CF`, for which the viability, % of control is 91.2% [at 9.25 µM].

On to `CC[C@@H](Nc1c(Nc2cccc(C(=O)N(C)C)c2O)c(=O)c1=O)c1ccc(C)o1`, for which the Potency result is “inactive”.

As to `C[C@@H]1O[C@@H](O[C@H]2[C@H](OC(=O)[C@]34CCC(C)(C)C[C@H]3C3=CCC5[C@@]6(C)CC[C@H](O[C@@H]7O[C@H](CO[C@@H]8OC[C@H](O)[C@H](O)[C@H]8O[C@@H]8OC[C@@H](O)[C@H](O)[C@H]8O)[C@@H](O)[C@H](O)[C@H]7O)C(C)(C)C6CC[C@@]5(C)[C@]3(C)C[C@H]4O)O[C@H](CO)[C@@H](O)[C@@H]2O)[C@H](O[C@@H]2O[C@H](CO)[C@@H](O)[C@H](O)[C@H]2O)[C@H](O)[C@H]1O[C@@H]1OC[C@@H](O)[C@H](O[C@@H]2OC[C@@H](O)[C@H](O)[C@H]2O)[C@H]1O` (stereo not given in full), the viability, % of control is 88.9% [at 4.97 µM].

With `CCOc1cc(NC(C)=O)ccc1C(=O)OC`, the Potency entry was “inactive”.

For `COc1ccc2c(c1)c(CC(=O)OCC(=O)O)c(C)n2C(=O)c1ccc(Cl)cc1`, the Potency entry was “inactive”.

In the case of `NC/C=C/C(=O)O`, the Potency entry is “inactive”.

In the case of `CC1(C)C(=O)N2c3ccccc3C(O)(CC(C(=O)O)n3cnc4ccccc4c3=O)C2N1O` (stereo not given), the Potency is 0.252 µM (active).

For the compound `COc1cc(/C=C/C(=O)OC[C@H]2O[C@H](O[C@]3(CO)O[C@H](CO)[C@@H](O)[C@@H]3O)[C@H](O)[C@@H](O)[C@@H]2O)cc(OC)c1O`, the Potency entry is “inactive”.

As for `CC1(C)CC[C@]2(C(=O)O[C@@H]3O[C@H](CO[C@@H]4O[C@H](CO)[C@@H](O)[C@H](O)[C@H]4O[C@@H]4O[C@H](CO)[C@@H](O)[C@H](O)[C@H]4O)[C@@H](O)[C@H](O[C@@H]4O[C@H](CO)[C@@H](O)[C@H](O)[C@H]4O)[C@H]3O)CC[C@]3(C)C(=CCC4[C@@]5(C)CC[C@@H](O)[C@@](C)(C(=O)O[C@@H]6O[C@H](CO)[C@@H](O)[C@H](O)[C@H]6O)C5CC[C@]43C)[C@@H]2C1` (stereo not given in full), the viability, % of control was 80.3% [at 9.25 µM].

`Cn1cc(-c2ccc(-c3cncc(Cl)c3N3CCC4(CCNC4=O)CC3)cc2)cn1`: the Potency was 1.48 µM (active).

On to `O=C(NO)c1ccc(C2=Nc3ccccc3Oc3ccccc32)cc1`, for which the Potency was 2.95 µM (active).

For `Clc1ccccc1CNCC1CCC(CNCc2ccccc2Cl)CC1` (stereo not given), the Potency is 14.6 µM (active).

With `COc1cc(C2c3cc(O)c(OC)cc3CC(CO)C2CO)ccc1O` (stereo not given), the Potency entry is “inactive”.

In the case of `COc1c(C)cnc(Cn2cnc3c(Cl)nc(N)nc32)c1C`, the Potency is 0.235 µM (active).

For `CC1=CC(=O)CC(C)(C)C1CCC(C)O[C@@H]1O[C@H](CO)[C@@H](O)[C@H](O)[C@H]1O` (stereo not given in full), the Potency entry is “inactive”.

As for `Cn1ncc(Cl)c1-c1cc(C(=O)N[C@H](CN)Cc2ccc(F)c(F)c2)sc1Cl`, the Potency was 11.6 µM (active) and 4.68 µM (active).

Consider `CC(C)C(N)C(=O)OCCOCn1cnc2c(=O)[nH]c(N)nc21` (stereo not given), for which the Potency entry is “inactive”.

In the case of `CC1(C)S[C@@H]2[C@H](NC(=O)[C@H](NC(=O)N3CCN(S(C)(=O)=O)C3=O)c3ccccc3)C(=O)N2[C@H]1C(=O)O`, the Potency result was “inactive”.

Consider `CNC(=O)[C@@H](NC(=O)[C@H](CC(C)C)[C@H](O)C(=O)NO)C(C)(C)C`, for which the Potency is 10.5 µM (active).

Consider `N#Cc1ccc(COc2ccc(-c3cccc4nc(NC(=O)C5CC5)nn34)cc2)cn1`, for which the Potency is 0.651 µM (active).
